Experimental findings from PubChem BioAssay (NCATS) are described below.

Experiment [1] addresses Rap guanine nucleotide exchange factor 3 (Homo sapiens) (UniProt O95398). Briefly: Confirmatory qHTS for agonist of cAMP-regulated guanine nucleotide exchange factor 3 (EPAC1) (AID 1645881).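 Further: EPAC1 catalysed release of BODIPY-GDP from Rap1B seen as fluorescence loss; 100% = effect of cAMP agonist control; nearly all actives have a fitted effect of over 75% in size.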
The target in experiment [2] is Rap guanine nucleotide exchange factor 4 (Homo sapiens) (UniProt Q8WZA2). As to the kind of experiment: Confirmatory qHTS for agonist of cAMP-regulated guanine nucleotide exchange factor 4 (EPAC2) (AID 1645884).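 Further: nucleotide exchange releases bodipy-GDP from Rap1 and this lowers its fluorescence; on the % scale 0 is the no-effect control and ±100 the full control effect; nearly all actives have a fitted effect of over 65% in size.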
Experiment [3] has the same target. Briefly: Confirmatory qHTS for antagonist of cAMP-regulated guanine nucleotide exchange factor 4 (EPAC2) (AID 1645885). Further: nearly all actives have a fitted effect of over 25% in size. Further: potency means the concentration at half of the fitted maximal effect. On activity change, negative = inhibition: on the % scale 0 is the no-effect control and ±100 the full control effect.
Experiment [4] addresses Rap guanine nucleotide exchange factor 3 (Homo sapiens) (UniProt O95398). Briefly: Counterscreen qHTS for antagonist of cAMP-regulated guanine nucleotide exchange factor 3 (EPAC1) (AID 1645888).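 Further: fluorescence loss as bound BODIPY-GDP is released from Rap1B; % of control where 0% means no effect.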 The method in brief: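 Rap1B–BODIPY-GDP (250 nM) with 50 uM GDP; compounds pin-transferred to 9.74 nM–152 uM final (activator) or from 7.32 nM upwards (inhibitor). Fluorescence Ex/Em 480/540 nm read at 5 and 30 min, then after adding cAMP or buffer, at room temperature.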

Results filed as inconclusive are left out. Values without a mark were called inactive. Activity calls are given as the source filed them. The call rests on the fitted dose curve; in most records, active means well fitted curve in the direction sought with a large enough effect; inconclusive means small, poorly fitted or top-dose-only effect, or another doubt; inactive means no such curve, though single readings can be large; an effect the other way counts as inactive or inconclusive.

Chain of Rap guanine nucleotide exchange factor 4 (Homo sapiens) (Q8WZA2 whole entry, looked up): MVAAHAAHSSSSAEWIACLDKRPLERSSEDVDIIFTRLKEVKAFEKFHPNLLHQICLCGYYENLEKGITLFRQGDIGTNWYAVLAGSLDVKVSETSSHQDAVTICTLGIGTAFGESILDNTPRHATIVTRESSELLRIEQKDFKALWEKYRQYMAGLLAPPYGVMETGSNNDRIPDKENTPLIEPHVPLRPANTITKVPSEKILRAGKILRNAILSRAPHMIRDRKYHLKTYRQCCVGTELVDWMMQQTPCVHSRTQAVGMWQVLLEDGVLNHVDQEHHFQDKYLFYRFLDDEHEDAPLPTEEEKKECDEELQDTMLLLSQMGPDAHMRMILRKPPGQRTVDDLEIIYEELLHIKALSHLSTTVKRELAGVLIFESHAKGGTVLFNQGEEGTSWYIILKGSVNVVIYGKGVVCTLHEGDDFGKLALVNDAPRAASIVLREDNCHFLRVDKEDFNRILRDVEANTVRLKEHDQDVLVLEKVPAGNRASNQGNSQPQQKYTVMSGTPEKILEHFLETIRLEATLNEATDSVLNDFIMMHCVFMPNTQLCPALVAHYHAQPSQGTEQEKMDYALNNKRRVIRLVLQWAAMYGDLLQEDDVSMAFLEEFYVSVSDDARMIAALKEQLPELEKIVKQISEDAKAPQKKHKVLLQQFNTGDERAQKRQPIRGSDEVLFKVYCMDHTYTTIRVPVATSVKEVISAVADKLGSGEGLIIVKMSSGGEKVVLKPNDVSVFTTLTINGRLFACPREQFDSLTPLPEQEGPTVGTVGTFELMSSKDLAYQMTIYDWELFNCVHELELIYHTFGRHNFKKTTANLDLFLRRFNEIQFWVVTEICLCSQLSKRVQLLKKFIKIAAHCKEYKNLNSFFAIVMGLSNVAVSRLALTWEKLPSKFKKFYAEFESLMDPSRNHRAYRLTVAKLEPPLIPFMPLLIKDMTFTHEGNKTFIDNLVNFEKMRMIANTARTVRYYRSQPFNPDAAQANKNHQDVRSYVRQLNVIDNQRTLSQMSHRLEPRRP
Chain of Rap guanine nucleotide exchange factor 3 (Homo sapiens) (O95398 whole entry, looked up): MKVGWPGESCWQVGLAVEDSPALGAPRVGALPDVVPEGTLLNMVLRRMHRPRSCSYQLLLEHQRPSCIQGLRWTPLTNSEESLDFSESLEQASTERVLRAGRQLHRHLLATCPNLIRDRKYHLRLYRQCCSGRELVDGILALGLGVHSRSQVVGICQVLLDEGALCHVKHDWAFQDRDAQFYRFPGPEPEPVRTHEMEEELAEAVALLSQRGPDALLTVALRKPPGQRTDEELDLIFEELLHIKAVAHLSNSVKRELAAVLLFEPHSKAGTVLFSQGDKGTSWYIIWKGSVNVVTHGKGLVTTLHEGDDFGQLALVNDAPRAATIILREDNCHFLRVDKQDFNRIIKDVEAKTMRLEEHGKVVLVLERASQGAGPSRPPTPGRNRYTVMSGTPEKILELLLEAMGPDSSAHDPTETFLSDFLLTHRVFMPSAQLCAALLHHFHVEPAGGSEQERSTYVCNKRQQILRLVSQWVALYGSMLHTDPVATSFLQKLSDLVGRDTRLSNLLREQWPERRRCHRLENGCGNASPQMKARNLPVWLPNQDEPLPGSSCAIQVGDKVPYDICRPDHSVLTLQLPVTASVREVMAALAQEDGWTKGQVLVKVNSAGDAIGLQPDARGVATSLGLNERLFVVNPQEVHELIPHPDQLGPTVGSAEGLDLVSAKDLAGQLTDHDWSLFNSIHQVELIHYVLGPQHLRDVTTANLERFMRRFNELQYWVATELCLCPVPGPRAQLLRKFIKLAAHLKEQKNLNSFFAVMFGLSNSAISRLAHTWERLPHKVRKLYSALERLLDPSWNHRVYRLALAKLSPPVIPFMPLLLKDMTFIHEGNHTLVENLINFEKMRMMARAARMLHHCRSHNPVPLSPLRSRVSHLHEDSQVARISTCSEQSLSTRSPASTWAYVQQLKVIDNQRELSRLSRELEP

As to `CCn1c(SCC(=O)N/N=C/C=C\c2ccco2)nc2ccccc21`, the Potency entry in experiment [1], in experiment [2], in experiment [3] and in experiment [4] was “inactive” each time.

Take `NC(=O)C1CCN(C(=O)c2ccc3c(=O)n(Cc4cccc(Br)c4)c(=S)[nH]c3c2)CC1`: the Potency entry in experiment [1] and in experiment [3] was “inactive” in each case. Further, the activation in experiment [2] was 7.22% [at 17.1 µM, percent relative to cAMP agonist control]. Moreover, the activity change, negative = inhibition in experiment [4] was -4.35% [at 30.8 µM].

Take `COc1ccc(OC)c(C(=O)c2coc3cc(Br)c(O)c(Br)c23)c1`: the Potency result in experiment [1], in experiment [2], in experiment [3] and in experiment [4] was “inactive” each time.

Regarding `COc1ccc(OC)c(-n2c(SC)nnc2-c2c[nH]c3ccccc23)c1`, the Potency result in experiment [1], in experiment [2], in experiment [3] and in experiment [4] was “inactive” each time.

On to `O=C1CCCC2=C1C(c1ccc(O)c(O)c1)Nc1ccc3ccccc3c12` (centres undefined), for which the Potency entry in experiment [1], in experiment [2], in experiment [3] and in experiment [4] was “inactive” throughout.

Regarding `CCOc1ccccc1NC(=O)C1CCN(c2nc(-c3ccc(OC)cc3)no2)CC1`, the Potency entry in experiment [1] and in experiment [3] was “inactive” each time. In addition, in experiment [2], the activation was 2.09% [at 17.1 µM, percent relative to cAMP agonist control]. Moreover, the activity change, negative = inhibition in experiment [4] was -14.4% [at 30.8 µM].

Take `O=C(COC(=O)C1(c2ccc(Cl)cc2)CCCC1)NCc1ccco1`: the Potency result in experiment [1], in experiment [2] and in experiment [4] was “inactive” throughout. In addition, the Potency in experiment [3] is 75.7 µM (active).

On to `Clc1ccc(-c2nnc(-c3ccco3)nc2N2CCCCC2)cc1`, for which the Potency result in experiment [1] and in experiment [3] was “inactive” throughout. In experiment [2], the activation was 3.88% [at 17.1 µM, percent relative to cAMP agonist control]. Also, the activity change, negative = inhibition in experiment [4] is 13.5% [at 30.8 µM].

Take `COc1ccc(OC)c(NC(=O)C2(C)CCN2CCc2ccccc2)c1` (centres undefined): the Potency entry in experiment [1], in experiment [2] and in experiment [4] was “inactive” in each case. Moreover, the Potency in experiment [3] is 42.6 µM (active).

Turning to `CCN(C(=O)Cn1c(C(=O)OC)cc2sccc21)c1cccc(C)c1`, the Potency result in experiment [1], in experiment [2], in experiment [3] and in experiment [4] was “inactive” in each case.

As to `O=S(=O)(Nc1ccc(Cl)cc1NS(=O)(=O)c1ccccc1)c1ccccc1`, the Potency entry in experiment [1] and in experiment [3] was “inactive” in each case. The activation in experiment [2] is 1.88% [at 17.1 µM, percent relative to cAMP agonist control]. The activity change, negative = inhibition in experiment [4] was -27.8% [at 30.8 µM].

On to `COc1ccc(C(=O)N(Cc2ccco2)Cc2ccc(C)o2)cc1`, for which the Potency result in experiment [1], in experiment [2], in experiment [3] and in experiment [4] was “inactive” in each case.

With `CC(C)(C)C(C(=O)n1cccc1C#N)c1ccccc1` (centres undefined), the Potency result in experiment [1] and in experiment [3] was “inactive” in each case. For the same compound, in experiment [2], the activation is 5.44% [at 17.1 µM, percent relative to cAMP agonist control]. In addition, the activity change, negative = inhibition in experiment [4] is 3.86% [at 30.8 µM].

As to `O=C(CSc1ccc(-c2ccco2)nn1)c1cccc([N+](=O)[O-])c1`, the Potency result in experiment [1], in experiment [2], in experiment [3] and in experiment [4] was “inactive” in each case.

As to `O=C(NCc1ccc2c(c1)CCN2C(=O)c1ccccc1)Nc1cccc(C(F)(F)F)c1`, the Potency entry in experiment [1], in experiment [2], in experiment [3] and in experiment [4] was “inactive” throughout.

`Cn1cccc1C(=O)NC(=O)COC(=O)c1ccc(S(C)(=O)=O)c([N+](=O)[O-])c1`: the Potency result in experiment [1] and in experiment [3] was “inactive” throughout. The activation in experiment [2] was -3.13% [at 17.1 µM, percent relative to cAMP agonist control]. The activity change, negative = inhibition in experiment [4] is -20.5% [at 30.8 µM].

Take `CC(=O)N1N=C(c2ccc(Cl)cc2)CC1c1ccc([N+](=O)[O-])cc1` (centres undefined): the Potency entry in experiment [1] and in experiment [3] was “inactive” each time. For the same compound, in experiment [2], the activation was 7.36% [at 17.1 µM, percent relative to cAMP agonist control]. Further, the activity change, negative = inhibition in experiment [4] is 2.9% [at 30.8 µM].

With `CC(NS(=O)(=O)OCC(Cl)(Cl)Cl)c1ccc(Br)cc1` (centres undefined), the Potency result in experiment [1], in experiment [2], in experiment [3] and in experiment [4] was “inactive” each time.

As to `O=C(c1ccc(Br)cc1)C(CN1CCOCC1)c1ccccc1` (centres undefined), the Potency result in experiment [1] and in experiment [3] was “inactive” in each case. In experiment [2], the activation is 8.74% [at 17.1 µM, percent relative to cAMP agonist control]. In addition, the activity change, negative = inhibition in experiment [4] is 16% [at 30.8 µM].

Consider `O=C(Nc1ccccc1C(=O)O)c1cccc(NC(=O)c2ccc(Br)o2)c1`, for which the Potency entry in experiment [1], in experiment [2], in experiment [3] and in experiment [4] was “inactive” throughout.

With `Cc1noc(C)c1COc1ccccc1C(=O)NC(C)c1ccc(Cl)cc1` (centres undefined), the Potency entry in experiment [1], in experiment [2] and in experiment [4] was “inactive” throughout. Moreover, the Potency in experiment [3] was 33.8 µM (active).

Regarding `O=C(NCCc1ccccc1)c1ccc(Cn2c(SCc3cccc(F)c3)nc3cccnc32)cc1`, the Potency result in experiment [1], in experiment [2], in experiment [3] and in experiment [4] was “inactive” in each case.

For `O=C1CS(=O)(=O)N(Cc2cccc(F)c2)c2ccc(Br)cc21`, the Potency entry in experiment [1], in experiment [2], in experiment [3] and in experiment [4] was “inactive” each time.

As to `Cn1c(=O)c2c(-c3ccccc3Br)n(Cc3ccccc3)cc2n(C)c1=O`, the Potency entry in experiment [1], in experiment [2], in experiment [3] and in experiment [4] was “inactive” throughout.

Take `COc1ccc(NC(=O)CSc2nc(O)cc(=O)n2-c2ccc(OC)cc2)cc1`: the Potency result in experiment [1], in experiment [2], in experiment [3] and in experiment [4] was “inactive” throughout.

In the case of `c1cc(-c2cc3nc(NC4CCCCC4)ccn3n2)ccc1OCCN1CCOCC1`, the Potency result in experiment [1], in experiment [2], in experiment [3] and in experiment [4] was “inactive” each time.
